Laboratory results taken from PubChem BioAssay AID1259313 (Sanford-Burnham Center for Chemical Genomics, 2017).
Where “and” joins values, the source holds several entries; their conditions need not be identical. Identical values can stand only once. Hit rate of the full screen: of about 340,000 compounds, about 8,500 (2.5%) were called active.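 The calls were made as follows: active = melting temperature shift of at least 10% of the positive control shift, at one fixed dose; inactive = the rest.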 This excerpt belongs to a sample that is enriched for actives.

tested on: Glutamate receptor ionotropic, NMDA 3A (GRIN3A) ligand-binding domain; experiment: binders of NR3A ligand-binding domain, primary screen, biophysical, differential scanning fluorimetry, uHTS (AID 1259313); conditions: NR3A LBD differential scanning fluorimetry, at 25 µM, active compounds read high, 0% = protein alone, 100% = glycine-bound protein

Tm shift relative to glycine control, active:
O=C(/C=C/c1ccc2c(c1)OCCO2)c1ccc(O)cc1 13.4%, COc1ccc(NC(=O)Nc2ccc3nc(C)c(C)nc3c2)cc1 19%, O=C(/C=C(O)/C=C/c1ccc(O)cc1)/C=C/c1ccc(O)cc1 19%, CSc1nsc(NC(=O)Nc2ccccc2)n1 19.7%, Cc1cc(NCc2ccco2)n2c(nc3ccccc32)c1C#N 19.7%, O=C(CSCc1ccc([N+](=O)[O-])cc1)Nc1cccc(C(=O)Nc2ccccc2C(=O)O)c1 11.3%, O=C(Nc1ccccc1)Nc1nnc(COc2ccccc2F)s1 38.9%, COC(=O)c1ccc(Nc2ncnc3sccc23)cc1 13%, S=C(Nc1ccccc1)Nc1ccc2ccccc2c1 12.3%, O=C(Nc1ccc(S(=O)(=O)N2CCOCC2)cc1)c1ccc2ncsc2c1 23.1%

Tm shift relative to glycine control, inactive:
CCc1ccccc1NC(=O)c1cc(-c2ccc3c(c2)OCO3)on1 0.47%, Cc1nn(-c2ccccc2)c2c1C(c1ccc(F)cc1)C(C#N)=C(N)O2 (configuration not stated) -4.31%, CCc1cc(C(=O)c2ccc(OC)cc2)c(NC(=O)CN2CCN(C)CC2)s1 -0.69%, O=C(CCC(=O)NNc1nc2ccccc2c2nc(-c3ccccc3)nn12)NCCCN1CCCC1=O 0.34%, NC(=O)C[C@@H]1NC(=O)CNC(=O)c2cc([N+](=O)[O-])cc(I)c2NCCC(C(N)=O)NC1=O (some centres not stated) -1.1%, CN(CC(=O)Nc1ccccc1F)CC(=O)Nc1ccccc1Br -1.08%, c1ccc2cc3c(NCCN4CCOCC4)ccnc3cc2c1 -8.16%, C=CCn1c(=NC(=O)c2cccs2)sc2cc(NC(C)=O)ccc21 2.65%, CC(=O)c1ccc(NC(=O)Nc2ccc([N+](=O)[O-])cc2C)cc1 7.59%, Nc1cc(N)nc(SCC(=O)Nc2cccc(S(=O)(=O)N3CCCCC3)c2)n1 -2.96%, Cc1cccc(N(CC(=O)N=Nc2c(O)[nH]c3ccccc23)S(C)(=O)=O)c1C -1.51%, Cc1cc(C)c2c(-n3cccc3)c(NC(=O)OCc3ccccc3)sc2n1 0.08%, C=CCNC(=O)C1CC2c3ccccc3C1c1ccccc12 (configuration not stated) 1.25%, COc1ccc(NC(=S)Nc2ccc(S(N)(=O)=O)cc2)c(C)c1 -1.86%, CCCCC/C=C/C1=CC(=O)C[C@H](c2ccc(Cl)cc2)C1 -2.27%, O=C(Nc1ccnc(-c2ccncc2)n1)c1cccs1 -0.64%, CN(CC1CCCN(CCc2cccc(C(F)(F)F)c2)C1)C(=O)c1ccc2nc[nH]c2c1 (configuration not stated) 1.25%, O=S(=O)(Nc1ccccc1Cl)c1cccc2nsnc12 -0.29%, NS(=O)(=O)c1ccc(NC(=O)COC(=O)c2ccco2)cc1 -3.86%, CC(=O)c1cc(-c2ccccc2)n(CC(=O)NC2CCCCC2)c1C 0.92%, COc1ccc(F)cc1S(=O)(=O)NCC(c1ccc2c(c1)OCO2)N1CCN(C)CC1 (configuration not stated) -1.98%, COc1ccc(/C=C/C(=O)OCC(=O)N2CCN(S(=O)(=O)c3ccc(C)cc3C)CC2)cc1OC 2.82%, Cc1cc(C)n2nc(C(=O)OC(C)C(=O)c3cc(C)c(C)cc3C)nc2n1 (configuration not stated) 1.24%, COC(=O)c1cc(NC(=O)c2cc(C(C)(C)C)nn2Cc2cccc(C)c2)ccc1N1CCOCC1 -0.21%, CCOC(=O)c1ccc(NC(=O)c2c(N)n(C)c(=O)[nH]c2=O)cc1 0.72%, O=C1CSC(c2cccc(F)c2)N1c1ccc(O)cc1 (configuration not stated) -2.36%, Cc1ccc(NC(=O)CSCC(=O)Nc2sccc2C#N)cc1 -2.55%, C#C[C@]1(O)CC[C@H]2[C@@H]3CCC4=CC(=O)CC[C@@H]4[C@H]3CC[C@@]21CC 1.26% and -0.79%, C=CCN1C(=O)C(O)(CC(=O)c2ccccn2)c2ccccc21 (configuration not stated) -0.48%, CCOC(=O)c1ccccc1NC(=O)CSc1nc2ccccc2c(=O)[nH]1 -1.86%, Cc1ccccc1NC(=O)CSc1nc2ccc(Nc3nc(N4CCOCC4)nc(N4CCOCC4)n3)cc2s1 -1.11%, CC(C)C(C(=O)NCc1ccco1)N(CC1CCCO1)C(=O)CNS(=O)(=O)c1ccc(F)cc1 (configuration not stated) 0.85%, Cc1ccc(C(=O)NNC(=O)c2cccs2)cc1 0.08%, CC1CCN(C2=NC(=O)/C(=C/c3ccc(O)cc3)S2)CC1 -0.54%, COC(=O)c1cc(Oc2ccc(S(=O)(=O)N3CCOCC3)cc2[N+](=O)[O-])cc(C(=O)OC)c1 0.08%, COc1ccccc1N1CCN(S(=O)(=O)CCNC(=O)c2ccc(OC(C)C)cc2)CC1 0.83%, CN(C)Cc1c(C(=O)N/N=C/c2ccccc2OCc2ccc(F)cc2)nnn1-c1nonc1N 2.67%, CCCCN(CC)C(=O)C1CCCN(S(=O)(=O)c2cccc3nsnc23)C1 (configuration not stated) -4.45%, COc1ccc(OC)c(-c2csc(NC(=O)C3=NNC(=O)CC3)n2)c1 -2.68%, CCCCOP(=O)(c1ccc(N(C)C)cc1)C(O)c1cc(OC)ccc1OC (configuration not stated) -0.74%, COc1ccc(C)cc1Nc1n[n+](-c2ccccc2)c(-c2cccc(Cl)c2Cl)s1 4.85%, Cc1ccc(S(=O)(=O)NNC(=O)Nc2cccc3ccccc23)cc1 1.46%, COc1ccc(NC(=O)COC(=O)CNC(=O)C2CCCCC2)cc1 -0.45%, O=C(Cc1coc2ccc3ccccc3c12)NCc1cccs1 -3.17%, CCN(CC)CCCC(C)n1c2nc(=O)[nH]c(=O)c-2nc2cc(Cl)ccc21 (configuration not stated) -386%, FC(F)(F)c1nnc2ccc(N3CCN(c4ccccc4)CC3)nn12 -3.49%, Cc1ccc(N2C(=O)C(CC(=O)Nc3cccc(F)c3)N(CCc3ccncc3)C2=O)cc1 (configuration not stated) 0.4%
